{
  "source": "PubChem BioAssay (Tox21)",
  "note": "Results filed as inconclusive are left out. Where a call stands in place of a potency, no number is given. The source made the active and inactive calls. Calls follow the shape of the full dose curve.",
  "data": [
    {"test": "qHTS assay to identify small molecule agonists of the progesterone receptor (PR) signaling pathway - cell viability counter screen (AID 1346799); also: nearly all actives have a fitted effect of over 45% in size", "conditions": "PR-UAS-bla HEK293T viability, CellTiter-Glo luminescence, 16 h; series mostly up to 92.4 µM", "from_the_text": "National Center for Advancing Translational Sciences [NCATS]\nNIH Chemical Genomics Center [NCGC]\nU.S. Environmental Protection Agency [EPA]\nNational Institutes of Environmental Health Sciences [NIEHS]\nNational Toxicology Program [NTP]\nU.S. Food and Drug Administration [FDA]\nProgesterone receptor (PR), a nuclear hormone receptor, plays an important role in development, metabolic homeostasis and reproduction. It is activated by the steroid hormone progesterone. Endocrine disrupting chemicals (EDCs) and their interactions with steroid hormone receptors like PR causes disruption of normal endocrine function. To identify the compounds that stimulate PR signaling, a PR-UAS-bla GripTite cell line i.e. PR-UAS-bla HEK293T (Invitrogen, Carlsbad, CA, USA) containing a beta-lactamase reporter gene under the control of an UAS response element was used to screen Tox21 10K compound library. The cytotoxicity of the Tox21 compound library against the PR-bla cell line was tested in parallel by measuring the cell viability using CellTiter-Glo assay in the same wells.\nTox21 Assay Protocol Summary:\nPR-UAS-bla HEK293T cells were dispensed at 3,000 cells/5 uL of assay medium containing 2% charcoal stripped FBS per well into black wall/clear-bottom 1536-well plates using a Multidrop Combi (ThermoFisher Scientific, Waltham, MA) dispenser. After the assay plates were incubated at a 37C and 5% CO2 for 6 hr, 23 nL of compounds dissolved in DMSO, positive controls or DMSO only was transferred to the assay plate by a Pintool station (Kalypsys, San Diego, CA). The plates were incubated at 37C and 5% CO2 for 16 hr. Then 1 uL of LiveBLAzer B/G FRET substrate was added using a Flying Reagent Dispenser (FRD, Aurora Discovery, San Diego, CA), the plates were incubated at room temperature for 2 hours, and fluorescence intensity was measured by an Envision plate reader (PerkinElmer, Shelton, CT). For cell viability readout that measures cytotoxicity, 4 uL/well of CellTiter-Glo reagent was added into the assay plates using a FRD. After 30 min incubation at room temperature, the luminescence intensity in the plates was measured using a ViewLux (PerkinElmer) plate reader.", "values": [
      {"smiles": "CCOC(=O)c1ccc(O)cc1", "Potency": "inactive"},
      {"smiles": "CC/C(C)=N/O", "Potency": "inactive"},
      {"smiles": "CCCCC(=O)O", "Potency": "inactive"},
      {"smiles": "CCCCCCC(=O)O", "Potency": "inactive"},
      {"smiles": "O=C1CCCCCCCCCCC1", "Potency": "inactive"},
      {"smiles": "CCn1cc(C(=O)O)c(=O)c2cc3c(cc21)OCO3", "activity change, negative = cytotoxicity": "-0.681% [at 19 µM] (inactive)"},
      {"smiles": "Cc1nnc(NS(=O)(=O)c2ccc(N)cc2)s1", "Potency": "inactive"},
      {"smiles": "CCCCCCCCCCCCCC(=O)O", "Potency": "inactive"},
      {"smiles": "O=C(c1ccccc1)c1ccc(O)c(O)c1O", "Potency": "inactive"},
      {"smiles": "CC(COCC(C)OC(=O)c1ccccc1)OC(=O)c1ccccc1", "note": "(stereo not given)", "Potency": "inactive"},
      {"smiles": "CC(O)CNCC(C)O", "note": "(stereo not given)", "Potency": "inactive"},
      {"smiles": "Cc1ccccc1Cl", "Potency": "inactive"},
      {"smiles": "CC(=O)OCCC(C)C", "Potency": "inactive"},
      {"smiles": "O=C(O)C1=NN(c2ccc(S(=O)(=O)O)cc2)C(=O)C1", "Potency": "inactive"},
      {"smiles": "Cc1cc(C)cc(O)c1", "Potency": "inactive"},
      {"smiles": "O=[N+]([O-])c1cc(C(F)(F)F)ccc1Cl", "Potency": "inactive"},
      {"smiles": "CCCOCC(C)O", "note": "(stereo not given)", "Potency": "inactive"},
      {"smiles": "Nc1cccc(C(F)(F)F)c1", "Potency": "inactive"},
      {"smiles": "O=c1n(CCCN2CCN(c3cccc(Cl)c3)CC2)nc2ccccn12", "Potency": "inactive"},
      {"smiles": "OCC(CO)(CO)CO", "Potency": "inactive"},
      {"smiles": "Brc1ccc(Oc2ccc(Br)cc2)cc1", "Potency": "inactive"},
      {"smiles": "CCOC(=O)CC(=O)OCC", "Potency": "inactive"},
      {"smiles": "CC[N+](CC)(CC(=O)Nc1c(C)cccc1C)Cc1ccccc1", "Potency": "inactive"},
      {"smiles": "C=C1C[C@]23C[C@@]1(O)CC[C@H]2[C@@]12C=C[C@H](O)[C@@](C)(C(=O)O1)[C@H]2[C@@H]3C(=O)O", "Potency": "inactive"},
      {"smiles": "Cc1ccncc1", "Potency": "inactive"},
      {"smiles": "CCCCCCCCC(=O)O", "Potency": "inactive"},
      {"smiles": "CCCCCCCCO", "Potency": "inactive"},
      {"smiles": "OCc1ccc(Cl)cc1Cl", "Potency": "inactive"},
      {"smiles": "CCCCCCCC(=O)O", "Potency": "inactive"},
      {"smiles": "OCCOCCOCCOCCOCCO", "Potency": "inactive"},
      {"smiles": "CC(=O)OC[C@H]1O[C@@](COC(C)=O)(O[C@H]2O[C@H](COC(C)=O)[C@@H](OC(C)=O)[C@H](OC(C)=O)[C@H]2OC(C)=O)[C@@H](OC(C)=O)[C@@H]1OC(C)=O", "Potency": "inactive"},
      {"smiles": "CN=C(NC#N)NCCSCc1nc[nH]c1C", "Potency": "inactive"},
      {"smiles": "CS(=O)(=O)c1ccc(Cl)cc1", "Potency": "inactive"},
      {"smiles": "CC(C)c1ccc(C(C)C)cc1", "Potency": "inactive"},
      {"smiles": "O=C1O[C@H]([C@H](O)CO)C(O)=C1O", "Potency": "inactive"},
      {"smiles": "O=C(Cl)c1ccc(C(=O)Cl)cc1", "Potency": "inactive"},
      {"smiles": "NCCNCCNCCN", "Potency": "inactive"},
      {"smiles": "O=C1OC(=O)c2c(Cl)c(Cl)c(Cl)c(Cl)c21", "Potency": "inactive"},
      {"smiles": "OC[C@H]1O[C@@H](Oc2ccc(O)cc2)[C@H](O)[C@@H](O)[C@@H]1O", "Potency": "inactive"},
      {"smiles": "COC(=O)/C=C\\C(=O)OC", "Potency": "inactive"}
    ]}
  ]
}
